Here are results for 53 compounds from ChEMBL document CHEMBL4513216, “Probing the Open Global Health Chemical Diversity Library for Multistage-Active Starting Points for Next-Generation Antimalarials” (ACS Infect Dis, 2020).

The whole screen tested about 69,000 compounds, of which about 8,600 (12%) showed an effect of 50% or more. This excerpt belongs to a sample that is enriched for strong results.

In this assay the test system is Plasmodium berghei. Description: Screen against P. berghei liver stage (PbLuc), transformed with Luciferase, at 10uM. The class given is functional, HepG2. Particulars: tested at 10 uM.
As to `CCc1ccsc1C(=O)N1CCS(=O)(=O)CC1`, the INHIBITION stood at 53.7%. For `COCC(=O)N1CCc2ccc(=O)n(CC3CC3)c2CC1`, the INHIBITION is on record as -13.2%. For `O=C(c1ccn(-c2cccc(Cl)c2)n1)N1CCN(CCO)CC1` the value was -12.2%; for `Cc1ccc2c(n1)N(CC1CC1)CCN(C(=O)c1ccncc1F)C2`, -37.4%. For `Cc1nnc2n1CCN(CCOc1ccccc1C#N)C2` the value was 58.5%; for `c1ccc(OCc2nnc3n2CCN(CC2CCOCC2)C3)nc1`, 43.2%. Next, `Cc1nnc2n1CCN(Cc1ccc3c(c1)OCCO3)C2`: 33.8%.

In the case of `Cc1nc(C)n(CC2CCCN2c2ncnc3c2CCC3)n1` (stereo not drawn), the INHIBITION is on record as 26.9%.

On to `CN(CCc1ccccc1)Cc1cc(C(=O)N2CCSCC2)no1`, for which the INHIBITION was 40.5%. Next, `Cc1cc(C)c(Cn2cncn2)cc1CN1CC[C@@H]2CC[C@H](C1)N2`: 19.4%; `CC1Oc2ccc(S(=O)(=O)NCCCn3ccnc3)cc2NC1=O` (stereo not drawn): 56.5%; `O=C(COc1ccccc1)NCC1CC1`: 3.63%. Next, `CCOCc1nc2c(c(NC(CC)c3ccnn3C)n1)CCNCC2` (stereo not drawn): 40.6%; `CCOc1ccc(CNC(=O)N(C)Cc2ncnn2C)cc1C`: 49%; `CN(C)C(=O)CN1CCC2(CCCN(c3ncc(F)cn3)C2)C1=O` (stereo not drawn): 11.3%.

For the compound `CCN(C)c1ncnc2c1CCN(Cc1ccncc1)CC2`, the INHIBITION was 38.3%. For `COc1ccc(CN2CC[C@H]3CO[C@H](CNC(=O)N(C)C)[C@H]3C2)cc1` the value was 12.7%. For `Cn1cc(CCN2CCOC(CNc3cccnn3)C2)cn1` (stereo not drawn) the value was -33.7%; for `CCN1CCc2c(sc3c2C(=O)NC(C=Cc2ccccc2)N3)C1` (stereo not drawn), 15.1%. Consider `O=C(NCCNCC1CNc2ccnn2C1)c1ccc(F)cc1` (stereo not drawn), for which the INHIBITION turned out to be 32.4%. For the compound `CC(=O)NCCNc1nc(-c2ccccn2)nc2c1c(C)nn2C`, the INHIBITION is 39.1%. Next, `CN(C)CCN(Cc1ccc(Cl)cc1)C(=O)c1ccncc1`: 10.6%; `Cc1occc1C(=O)N1CCCN(Cc2nccn2C)CC1`: 23.7%. Turning to `Cc1ccc(N2CCO[C@H]3CN(Cc4cc(C)on4)CC[C@H]3C2=O)cn1`, the INHIBITION was 48.6%.

Consider `O=C(C1CC1)N1CCc2ccccc2C12CCNCC2`, for which the INHIBITION stood at 55.4%. Next, `c1ccc(COC[C@H]2CCC[C@@]23CNCCO3)nc1`: 62.9%; `O=C1CN(C(=O)C2CCCCC2)CC(O)CN1Cc1ccc(Cl)cc1` (stereo not drawn): -0.473%.

Turning to `CCN(CC)S(=O)(=O)N1C[C@@H](c2ccccc2)[C@H]2[C@H]1CCCCCN2C`, the INHIBITION is reported as 51.7%. For `Cc1cnc(-c2nc(C3CCCN(Cc4ccccc4C)C3)no2)cn1` (stereo not drawn) the value was 25.75%. Consider `Cc1ccc(C)c(-c2[nH]c3ccccc3c2C(=O)O)c1`, for which the INHIBITION came to 13.5%. Next, `COCc1noc(-c2ccc(N3CCCCC3CO)nc2)n1` (stereo not drawn): 90.1%; `COc1ccc(CN2C[C@@H]3CN(Cc4ccoc4)C[C@@H]3C2=O)cc1`: -4.82%.

As for `CCC(CC)NCC(C)Oc1cccnc1` (stereo not drawn), the INHIBITION was found to be 54.6%. Next, `CC(C)c1nc(CNC(=O)c2ccc(C(C)N3CCCCC3)o2)cs1` (stereo not drawn): 42.2%; `CC(NC(=O)NCCCO)c1ccc2c(c1)NC(=O)CO2` (stereo not drawn): -11.4%. Next, `CC(C)N1CCC(c2nc3ccc(-c4ccnn4C)cn3n2)CC1`: 8.52%. With `O=C(C(c1ccccc1)S(=O)(=O)c1ccccn1)N1CCCC1` (stereo not drawn), the INHIBITION turned out to be 14.2%. For `CCCC(=O)N1CCC(c2nc(O)c3c(n2)CCN(C2CCCC2)C3)C1` (stereo not drawn) the value was 17.1%. Next, `O=c1ccc2c(n1CCN1CCCC1)CCN(c1ncccn1)CC2`: 29.5%; `CC(C)(C)NC(=O)CN1CCCNCC1`: 74.9%; `FC1(F)CCN(Cc2ccncc2)CC12CCN(c1cccnc1)C2` (stereo not drawn): 91.9%. Consider `c1ccc2c(c1)CC(n1ccnc1-c1cc3n(n1)CCNC3)CO2` (stereo not drawn), for which the INHIBITION is recorded as 43.9%. For `COc1ncccc1C(=O)N1CC[C@H]2C[C@@H](c3noc(C)n3)O[C@@H]2C1` the value was 15.4%; for `CCC1CCN(CCn2cnc3c(C)csc3c2=O)CC1`, -7.25%; for `CCN(CC)CCNC(=O)CCc1c(C)nn(-c2cccc(Cl)c2)c1C`, 48%. For `CC(C)c1nc(CN(C)Cc2ccc(O)c(Cl)c2)cs1` the value was 17.1%; for `O=C(c1n[nH]cc1Cl)N1CCCC(n2nnc3cc(F)ccc32)C1` (stereo not drawn), 38.8%. As to `O=C(CC1CC1)N1CCc2ncc(Cn3cncn3)n2CC1`, the INHIBITION came out at 57.9%. For `Cc1noc(C2CCCCN2C(=O)NC2CCCC2)n1` (stereo not drawn) the value was -43.4%; for `COCCCN(C)C1CCCN(Cc2noc(C3CC3)n2)C1` (stereo not drawn), 44.1%; for `COCC(=O)NCCSCCOc1cccc(Br)c1`, 18%. For `CC[C@H]1N(C)CCC[C@]12CCC(=O)N2Cc1ccncc1` the value was 43.2%; for `CN1[C@@H](c2ccccc2)[C@@H](C(=O)NCc2ccncc2)C[C@@]1(C)C(=O)O`, 39.6%.
